Only some compounds are listed: those with a hit (about 18% of all), similar ones and a draw of the others.
CtBP-E1A inh: blocks the CtBP interaction with E1A | activity change, % (test concentration not listed) | AID 651724 | AlphaScreen GST-E1A/His-CtBP binding, 1536-well; active compounds read low | 0.49% of 340,000 active; in the data active = activity change below about -65%; inconclusive = mostly about -30% to -63%
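Steps: dispense buffer (Tris pH 8.0, NaCl 300 mM, TCEP 1 mM, BSA, Tween 20); add 5X protein mix (GST-E1A, His-CtBP, 125 nM each); pin 23 nL compound; 2 h at 37 °C, dark; add 5X beads (50 ug/mL); 1 h; read.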
DT40 TDP1 CPT: DT40-hTDP1 cell growth loss with CPT. chicken DT40 Tdp1-/-;hTDP1 cells + 20 nM CPT, ATP luminescence, 48 h. Potency, µM (doses to about 46.2 µM), for the others: at the highest dose activity change, negative = growth inhibition, most hits filed as inhibitors. 12% of 420,000 active; note: potency is the fitted concentration of half-maximal effect; nearly all actives have a fitted effect of over 55% in size
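Chicken DT40 Tdp1-/- cells complemented with human TDP1, 400 cells/well, exposed to compounds plus 20 nM camptothecin for at least 48 h at 37 C; viability read as ATP content by CellTiter-Glo luminescence.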
Six1-Eya2 blk: inhibitors of human Six1/Eya2 interaction; AID 651725; AlphaScreen GST-Six1/His-Eya2 binding, biochemical; active compounds read low; 0.56% of 360,000 active; Q15475+O00167; activity change, % (no concentration beside the values); in the data active = activity change below about -65%; inconclusive = mostly about -30% to -63%
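Homogeneous AlphaScreen proximity assay pairing GST-Six1 with His-tagged Eya2 (added as 5X mix: 250 nM and 500 nM) in 50 mM Tris pH 8.0, 300 mM NaCl, 1 mM TCEP. Glutathione donor and nickel acceptor beads; 1 h, 37 °C, dark.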
DT40 TDP1 no CPT: qHTS for Inhibitors of human tyrosyl-DNA phosphodiesterase 1 (TDP1): qHTS in cells in absence of CPT; DT40 Tdp1-/- hTDP1 cells, no CPT, ATP luminescence, 48 h; Potency, µM (series often up to 46.2 µM), without a hit: at the top dose activity change, negative = growth inhibition, usual class: inhibitors; 15% of 420,000 active; AID 686978, 2013; note: potency is the fitted concentration of half-maximal effect; nearly all actives have a fitted effect of over 55% in size
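A cellular qHTS used chicken DT40 cells lacking endogenous Tdp1 but carrying stably transfected human TDP1. Compounds were applied without camptothecin, and cell growth kinetics were judged by ATP-dependent luminescence after ≥48 hr.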
TDP1 inh: TDP1 (human) enzyme inhibition; Q9NUW8; 0.28% of 350,000 active; Potency, µM (series often up to 130 µM), for the others: at the top dose activity change, negative = inhibition, usual class: inhibitors; recombinant TDP1, AlphaScreen DNA substrate cleavage; note: potency is the fitted concentration of half-maximal effect; nearly all actives have a fitted effect of over 40% in size
Target sequence (Q9NUW8 whole entry, looked up): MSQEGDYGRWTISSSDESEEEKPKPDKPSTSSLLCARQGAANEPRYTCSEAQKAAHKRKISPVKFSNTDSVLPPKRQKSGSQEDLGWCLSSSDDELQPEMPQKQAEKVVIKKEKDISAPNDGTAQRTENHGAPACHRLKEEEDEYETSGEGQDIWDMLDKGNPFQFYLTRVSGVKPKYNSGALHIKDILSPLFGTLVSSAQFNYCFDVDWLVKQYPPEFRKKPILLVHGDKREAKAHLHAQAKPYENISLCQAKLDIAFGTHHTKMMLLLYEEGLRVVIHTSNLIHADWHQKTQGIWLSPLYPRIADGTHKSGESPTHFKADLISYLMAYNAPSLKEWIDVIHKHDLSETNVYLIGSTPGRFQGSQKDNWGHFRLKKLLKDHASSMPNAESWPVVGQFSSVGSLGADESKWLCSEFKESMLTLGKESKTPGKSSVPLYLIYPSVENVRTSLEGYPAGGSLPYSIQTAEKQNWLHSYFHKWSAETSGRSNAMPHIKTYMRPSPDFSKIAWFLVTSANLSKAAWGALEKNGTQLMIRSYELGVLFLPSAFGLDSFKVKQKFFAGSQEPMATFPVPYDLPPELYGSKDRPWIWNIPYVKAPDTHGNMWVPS
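Signal: AlphaScreen proximity between streptavidin donor and anti-FITC acceptor beads on intact substrate. Reaction: Tdp1 1 nM, substrate 15 nM final, 5 min RT after 15 min compound preincubation.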
IL1B secr inh: blocks inflammasome-driven IL-1 beta release; 4.7% of 360,000 active; AID 743279; THP-1 LPS/ATP IL-1B secretion, AlphaLISA, 16 h; active compounds read low; activity change, % at 57.5 µM; in the data active = activity change below about -50%; inconclusive = mostly about -30% to -49%
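Secreted IL-1B measured by AlphaLISA bead assay after 16 h compound exposure of THP-1 cells; compounds (final up to 57.5 uM) added 1 h before LPS (250 ng/mL) and ATP (1.25 mM) stimulation; lower signal means less secretion.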
Numbers without * were called inactive; [ ] = another dose, or the depositor's remark. Unless noted, calls come from the whole dose curve; as a rule, active = well fitted curve in the direction sought with a large enough effect; inconclusive = small, poorly fitted or top-dose-only effect, or another doubt; inactive = no such curve, though single readings can be large; an effect the other way counts as inactive or inconclusive. % is set by controls: 0 for no effect and ±100 for the full control effect.

Results for COC(=O)C1CCCCN1C(=O)c1cc(COc2cccc3cccnc23)on1 (stereo not given) ?
CtBP-E1A inh: -3; DT40 TDP1 CPT: -21%; Six1-Eya2 blk: -10; DT40 TDP1 no CPT: -27%; TDP1 inh: 1%; IL1B secr inh: -16

What do the screens show for `OCCOc1ccc(CN2CCCC(N3CCN(c4ccc(F)cc4)CC3)C2)cc1` (stereo not given)?
CtBP-E1A inh: 4; DT40 TDP1 CPT: -11%; Six1-Eya2 blk: -3; DT40 TDP1 no CPT: -4%; IL1B secr inh: 0

Results for COc1ccc2[nH]cc(/C=C/C(=O)c3ccccc3)c2c1 ?
CtBP-E1A inh: -8; DT40 TDP1 CPT: inconclusive; Six1-Eya2 blk: 1; DT40 TDP1 no CPT: inconclusive; TDP1 inh: 5%; IL1B secr inh: -104*

How did CCOC(=O)c1cc(-c2ccccc2)n(CCC(=O)N2CCN(c3ccccc3OC)CC2)c1C do in these assays?
CtBP-E1A inh: -28; DT40 TDP1 CPT: 12µM*; Six1-Eya2 blk: inconclusive; DT40 TDP1 no CPT: 8.2µM*; TDP1 inh: -3%; IL1B secr inh: inconclusive

What do the screens show for `Cc1ccc(NC(=O)N2CCN(c3ccccn3)CC2)cc1`?
CtBP-E1A inh: 1; DT40 TDP1 CPT: -8%; Six1-Eya2 blk: -3; DT40 TDP1 no CPT: 0%; TDP1 inh: 2%; IL1B secr inh: -6

What do the screens show for `O=C(N/N=C\c1ccc(-c2ccccc2[N+](=O)[O-])o1)C1COc2ccccc2O1` (stereo not given)?
CtBP-E1A inh: inconclusive; DT40 TDP1 CPT: 0%; Six1-Eya2 blk: inconclusive; DT40 TDP1 no CPT: -12%; TDP1 inh: 8%; IL1B secr inh: 14

What do the screens show for `O=C(NC1CCCCC1)C(c1ccc(F)cc1)N(Cc1cccs1)C(=O)CN1C(=O)c2ccccc2S1(=O)=O` (stereo not given)?
CtBP-E1A inh: -2; DT40 TDP1 CPT: 16µM*; Six1-Eya2 blk: 7; DT40 TDP1 no CPT: 16µM*; TDP1 inh: 0%; IL1B secr inh: 40

What do the screens show for `COc1cccc(F)c1C(C[N+](=O)[O-])c1c(N)n(C)c(=O)n(C)c1=O` (stereo not given)?
DT40 TDP1 CPT: 4.6µM*; Six1-Eya2 blk: 4; DT40 TDP1 no CPT: 2.3µM*; TDP1 inh: -1%; IL1B secr inh: -100*

Results for O=C(NNC(=O)c1ccccc1F)c1ccc(-c2ccccc2Cl)o1 ?
CtBP-E1A inh: -3; DT40 TDP1 CPT: 3%; Six1-Eya2 blk: -13; DT40 TDP1 no CPT: inconclusive; IL1B secr inh: -52*

How did CC(=NNC(=S)Nc1cccc(Cl)c1)c1ccccn1 do in these assays?
CtBP-E1A inh: -96*; DT40 TDP1 CPT: 0.082µM*; Six1-Eya2 blk: -91*; DT40 TDP1 no CPT: 0.021µM*; IL1B secr inh: -88*

What do the screens show for `COc1cc(F)ccc1S(=O)(=O)N1CCN(C23CC4CC(CC(C4)C2)C3)CC1`?
CtBP-E1A inh: -2; DT40 TDP1 CPT: 1%; Six1-Eya2 blk: -4; DT40 TDP1 no CPT: -15%; TDP1 inh: 4%; IL1B secr inh: -24

What do the screens show for `Cn1nc(C(=O)Nc2nc(-c3ccccn3)cs2)c2ccccc2c1=O`?
CtBP-E1A inh: -91*; DT40 TDP1 CPT: 4.6µM*; Six1-Eya2 blk: -91*; DT40 TDP1 no CPT: 1.3µM*; TDP1 inh: 12%; IL1B secr inh: 17

How did Nc1ccccc1C#CC(=O)c1ccccc1 do in these assays?
DT40 TDP1 CPT: 1.3µM*; Six1-Eya2 blk: -2; DT40 TDP1 no CPT: inconclusive; IL1B secr inh: -102*

What do the screens show for `CCCN(C(=O)c1cc(S(=O)(=O)N(C)c2ccccc2OC)ccc1C)C1CCS(=O)(=O)C1` (stereo not given)?
CtBP-E1A inh: -5; DT40 TDP1 CPT: inconclusive; Six1-Eya2 blk: 3; DT40 TDP1 no CPT: -27%; IL1B secr inh: -11

Results for O=c1cc[nH]c2ccc(Cl)cc12 ?
CtBP-E1A inh: 8; DT40 TDP1 CPT: -15%; Six1-Eya2 blk: 1; DT40 TDP1 no CPT: -17%; TDP1 inh: 0%; IL1B secr inh: 23

What do the screens show for `O=C(O)COc1ccccc1/C=N/NC(=O)CSc1nc2ccccc2c(=O)n1-c1ccc(Cl)cc1`?
CtBP-E1A inh: -4; DT40 TDP1 CPT: 0%; Six1-Eya2 blk: 0; DT40 TDP1 no CPT: 3%; TDP1 inh: -5%; IL1B secr inh: -5

Results for COc1ccccc1N1CCN(C(=O)CCNS(=O)(=O)c2ccc(Br)s2)CC1 ?
CtBP-E1A inh: 1; DT40 TDP1 CPT: 23µM*; Six1-Eya2 blk: -5; DT40 TDP1 no CPT: 18µM*; TDP1 inh: 2%; IL1B secr inh: -6

How did CCOc1ccccc1OCc1nn2c(COc3ccccc3)nnc2s1 do in these assays?
CtBP-E1A inh: 6; DT40 TDP1 CPT: 16µM*; Six1-Eya2 blk: 0; DT40 TDP1 no CPT: 13µM*; TDP1 inh: 5%; IL1B secr inh: -5

How did C=CCc1ccc(OCCCCNC(C)CC)c(OC)c1 (stereo not given) do in these assays?
CtBP-E1A inh: -3; DT40 TDP1 CPT: inconclusive; Six1-Eya2 blk: 5; DT40 TDP1 no CPT: 18µM*; TDP1 inh: -4%; IL1B secr inh: -2

Results for Cc1onc(-c2ccccc2Cl)c1C(=O)N1CC(C)OC(C)C1 (stereo not given) ?
CtBP-E1A inh: 9; DT40 TDP1 CPT: -20%; Six1-Eya2 blk: 4; DT40 TDP1 no CPT: -26%; TDP1 inh: 7%; IL1B secr inh: 14

Results for O=C(COC(=O)/C=C/c1cccc(Br)c1)Nc1cccc(S(=O)(=O)NC2=NCCC2)c1 ?
DT40 TDP1 CPT: -14%; Six1-Eya2 blk: -20; DT40 TDP1 no CPT: 4.1µM*; TDP1 inh: 0%[56.1 µM]; IL1B secr inh: -16

What do the screens show for `CCOc1ccc(N2CC(c3nc4ccccc4n3CCOc3ccc(CC)cc3)CC2=O)cc1` (stereo not given)?
DT40 TDP1 CPT: inconclusive; DT40 TDP1 no CPT: inconclusive; TDP1 inh: -1%

Results for Cc1nc2scc(C)n2c(=O)c1S(=O)(=O)N1CCN(c2ccccc2)CC1 ?
CtBP-E1A inh: -4; DT40 TDP1 CPT: -6%; Six1-Eya2 blk: -11; DT40 TDP1 no CPT: -16%; TDP1 inh: -6%; IL1B secr inh: 33

What do the screens show for `CN(CC(=O)Nc1ccc(C#N)cc1)CC(=O)Nc1ccc(N2CCOCC2)cc1`?
CtBP-E1A inh: 8; DT40 TDP1 CPT: 4%; Six1-Eya2 blk: 0; DT40 TDP1 no CPT: -31%; TDP1 inh: 0%; IL1B secr inh: -1

Screening results as filed in PubChem BioAssay.
